Binding signal data for one sequence are collected here from article PMC7862700, “An all-to-all approach to the identification of sequence-specific readers for epigenetic DNA modifications on cytosine”.

What all share (test): DAPPL (digital affinity profiling via proximity ligation, sequencing); 10 mM Tris-HCl pH 7.5, 50 mM NaCl, 1 mM DTT, 4% glycerol, room temperature, 30 min; GST-TFs on glutathione beads, 16-mer random dsDNA library, 0.1% formaldehyde crosslink after washing; high values mean tight binding
The target in one experiment is T1, FEV (Homo sapiens, UniProt Q99581 1-238).
T1 sequence: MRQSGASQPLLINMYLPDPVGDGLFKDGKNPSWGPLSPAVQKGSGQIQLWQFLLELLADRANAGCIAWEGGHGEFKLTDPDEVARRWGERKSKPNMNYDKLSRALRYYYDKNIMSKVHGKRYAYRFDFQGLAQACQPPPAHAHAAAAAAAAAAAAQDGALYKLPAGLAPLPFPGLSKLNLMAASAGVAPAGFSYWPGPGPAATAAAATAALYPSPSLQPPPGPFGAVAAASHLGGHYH
As to conditions: protein: recombinant; tags: N-terminal GST; dsDNA, one strand shown. A digest of the protocol: (§1)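 Pools were built from human transcription factors expressed in yeast as GST fusions, captured on glutathione beads and DNA-barcoded, along with a tag-only sample. Incubation with 200 nmole of a 16-mer random double-stranded DNA library lasted 30 min at room temperature in Tris/NaCl/DTT/glycerol buffer, and was followed by washing, 0.1% formaldehyde crosslinking, proximity ligation, PCR amplification and Illumina NextSeq500 sequencing. Binding signal is the quotient of each hexamer's read frequency for a factor and its frequency for the tag-only sample.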

For a further experiment, the target named is ETV5 (Homo sapiens, UniProt P41161 1-510). As to conditions: protein: recombinant; tags: N-terminal GST; dsDNA, one strand shown. The method, boiled down: as §1
Chain of ETV5 (P41161 whole entry): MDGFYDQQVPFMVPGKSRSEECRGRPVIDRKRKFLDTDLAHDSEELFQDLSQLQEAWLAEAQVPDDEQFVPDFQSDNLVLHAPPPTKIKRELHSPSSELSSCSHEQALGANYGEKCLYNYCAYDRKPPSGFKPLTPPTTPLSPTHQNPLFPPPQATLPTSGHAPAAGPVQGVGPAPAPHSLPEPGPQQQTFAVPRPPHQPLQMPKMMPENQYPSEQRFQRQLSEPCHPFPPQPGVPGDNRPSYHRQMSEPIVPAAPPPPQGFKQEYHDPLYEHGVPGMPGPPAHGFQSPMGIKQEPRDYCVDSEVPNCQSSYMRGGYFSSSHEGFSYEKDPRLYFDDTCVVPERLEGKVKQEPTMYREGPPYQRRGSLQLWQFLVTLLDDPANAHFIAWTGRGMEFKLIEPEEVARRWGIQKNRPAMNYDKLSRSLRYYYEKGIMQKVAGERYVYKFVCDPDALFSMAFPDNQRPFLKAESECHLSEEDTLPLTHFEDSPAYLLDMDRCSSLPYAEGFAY
In a further experiment the target is HSF1 (Homo sapiens, UniProt Q00613 1-529). As to conditions: protein: recombinant; tags: N-terminal GST; chain copies: 3; dsDNA, one strand shown. A digest of the protocol: as §1
Chain of HSF1 (Q00613 whole entry): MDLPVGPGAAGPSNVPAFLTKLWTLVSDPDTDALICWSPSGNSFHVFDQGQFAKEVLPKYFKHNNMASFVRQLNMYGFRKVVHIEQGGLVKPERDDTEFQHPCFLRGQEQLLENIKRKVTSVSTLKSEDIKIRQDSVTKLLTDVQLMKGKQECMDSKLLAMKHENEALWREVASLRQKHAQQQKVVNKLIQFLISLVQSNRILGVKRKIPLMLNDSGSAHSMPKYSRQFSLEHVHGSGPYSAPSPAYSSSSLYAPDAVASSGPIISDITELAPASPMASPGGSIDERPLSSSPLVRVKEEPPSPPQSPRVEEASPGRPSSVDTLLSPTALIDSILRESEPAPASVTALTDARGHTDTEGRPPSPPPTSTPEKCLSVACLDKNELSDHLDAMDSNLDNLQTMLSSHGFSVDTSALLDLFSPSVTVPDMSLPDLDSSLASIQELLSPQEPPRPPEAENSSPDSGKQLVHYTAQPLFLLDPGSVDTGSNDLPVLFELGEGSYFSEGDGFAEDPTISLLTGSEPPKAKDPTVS
The target of the next experiment is T2, SPIC (Homo sapiens, UniProt Q8N5J4 1-248).
T2 sequence: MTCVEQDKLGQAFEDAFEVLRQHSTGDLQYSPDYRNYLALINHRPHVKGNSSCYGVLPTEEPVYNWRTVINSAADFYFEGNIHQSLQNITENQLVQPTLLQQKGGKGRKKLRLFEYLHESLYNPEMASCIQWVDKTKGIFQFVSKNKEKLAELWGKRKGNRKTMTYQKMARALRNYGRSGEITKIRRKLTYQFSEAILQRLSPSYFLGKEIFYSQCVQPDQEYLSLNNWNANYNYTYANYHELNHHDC
Particulars: protein: recombinant; tags: N-terminal GST; dsDNA, one strand shown. The method, boiled down: as §1

For the next experiment, the target named is ELF4 (Homo sapiens, UniProt Q99607 1-663). As to conditions: protein: recombinant; tags: N-terminal GST; dsDNA, one strand shown. A digest of the protocol:
as §1

The next experiment has as its target T3, ELK4 (Homo sapiens, UniProt P28324-2 1-405).
T3 sequence: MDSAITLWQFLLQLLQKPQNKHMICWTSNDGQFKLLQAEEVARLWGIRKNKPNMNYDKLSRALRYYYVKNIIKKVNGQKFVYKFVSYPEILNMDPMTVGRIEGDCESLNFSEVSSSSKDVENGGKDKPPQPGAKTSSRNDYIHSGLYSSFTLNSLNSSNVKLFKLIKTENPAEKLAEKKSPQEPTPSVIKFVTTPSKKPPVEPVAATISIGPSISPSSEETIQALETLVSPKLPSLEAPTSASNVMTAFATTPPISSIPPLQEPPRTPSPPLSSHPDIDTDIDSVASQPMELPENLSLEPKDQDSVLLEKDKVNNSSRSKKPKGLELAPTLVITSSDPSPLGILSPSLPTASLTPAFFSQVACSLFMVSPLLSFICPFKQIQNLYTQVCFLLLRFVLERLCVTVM
As to conditions: protein: recombinant; tags: N-terminal GST; dsDNA, one strand shown. A digest of the protocol:
as §1

In the next experiment the target is T4, ETV2 (Homo sapiens, UniProt O00321 1-342).
T4 sequence: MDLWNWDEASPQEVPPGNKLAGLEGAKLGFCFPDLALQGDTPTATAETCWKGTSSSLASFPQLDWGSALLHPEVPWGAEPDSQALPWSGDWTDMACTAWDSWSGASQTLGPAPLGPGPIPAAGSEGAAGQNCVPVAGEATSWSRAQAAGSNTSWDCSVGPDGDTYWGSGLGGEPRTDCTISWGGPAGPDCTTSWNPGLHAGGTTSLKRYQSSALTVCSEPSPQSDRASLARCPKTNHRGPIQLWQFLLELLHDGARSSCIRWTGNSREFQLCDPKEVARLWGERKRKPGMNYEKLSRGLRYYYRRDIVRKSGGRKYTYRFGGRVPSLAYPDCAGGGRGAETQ
Particulars: protein: recombinant; tags: N-terminal GST; dsDNA, one strand shown. A digest of the protocol:
as §1

The target in the next experiment is T5, ELF3 (Homo sapiens, UniProt P78545 1-371).
T5 sequence: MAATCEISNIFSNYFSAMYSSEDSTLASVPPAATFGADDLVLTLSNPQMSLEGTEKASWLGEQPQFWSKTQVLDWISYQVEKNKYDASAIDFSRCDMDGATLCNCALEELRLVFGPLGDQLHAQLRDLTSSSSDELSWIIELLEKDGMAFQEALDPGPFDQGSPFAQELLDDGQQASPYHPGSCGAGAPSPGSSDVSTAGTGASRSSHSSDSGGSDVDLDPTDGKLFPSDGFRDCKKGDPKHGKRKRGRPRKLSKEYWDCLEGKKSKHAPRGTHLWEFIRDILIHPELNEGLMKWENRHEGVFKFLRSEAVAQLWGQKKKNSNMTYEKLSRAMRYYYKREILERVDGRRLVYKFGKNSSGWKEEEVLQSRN
As to conditions: protein: recombinant; tags: N-terminal GST; dsDNA, one strand shown. The method, boiled down:
as §1

The next experiment concerns the target CRX (Homo sapiens, UniProt O43186 1-299). As to conditions: protein: recombinant; tags: N-terminal GST; dsDNA, one strand shown. A digest of the protocol: as §1
The target of another experiment is ETV1 (Homo sapiens, UniProt P50549 1-477). As to conditions: protein: recombinant; tags: N-terminal GST; dsDNA, one strand shown. A digest of the protocol: as §1
Chain of ETV1 (P50549 whole entry): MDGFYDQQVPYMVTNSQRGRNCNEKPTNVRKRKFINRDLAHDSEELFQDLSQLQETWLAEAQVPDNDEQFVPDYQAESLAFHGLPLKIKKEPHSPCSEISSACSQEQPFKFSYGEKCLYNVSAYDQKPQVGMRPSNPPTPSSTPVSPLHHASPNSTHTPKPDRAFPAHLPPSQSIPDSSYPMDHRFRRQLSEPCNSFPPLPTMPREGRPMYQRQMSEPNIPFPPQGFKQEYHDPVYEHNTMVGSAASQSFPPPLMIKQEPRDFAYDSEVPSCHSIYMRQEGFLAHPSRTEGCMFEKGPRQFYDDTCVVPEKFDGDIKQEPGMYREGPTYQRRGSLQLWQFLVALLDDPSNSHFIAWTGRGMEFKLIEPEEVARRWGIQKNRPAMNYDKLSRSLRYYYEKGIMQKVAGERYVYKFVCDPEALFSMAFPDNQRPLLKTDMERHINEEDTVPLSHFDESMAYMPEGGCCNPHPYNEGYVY
The target of another experiment is T6, ERF (Homo sapiens, UniProt P50548 1-548).
T6 sequence: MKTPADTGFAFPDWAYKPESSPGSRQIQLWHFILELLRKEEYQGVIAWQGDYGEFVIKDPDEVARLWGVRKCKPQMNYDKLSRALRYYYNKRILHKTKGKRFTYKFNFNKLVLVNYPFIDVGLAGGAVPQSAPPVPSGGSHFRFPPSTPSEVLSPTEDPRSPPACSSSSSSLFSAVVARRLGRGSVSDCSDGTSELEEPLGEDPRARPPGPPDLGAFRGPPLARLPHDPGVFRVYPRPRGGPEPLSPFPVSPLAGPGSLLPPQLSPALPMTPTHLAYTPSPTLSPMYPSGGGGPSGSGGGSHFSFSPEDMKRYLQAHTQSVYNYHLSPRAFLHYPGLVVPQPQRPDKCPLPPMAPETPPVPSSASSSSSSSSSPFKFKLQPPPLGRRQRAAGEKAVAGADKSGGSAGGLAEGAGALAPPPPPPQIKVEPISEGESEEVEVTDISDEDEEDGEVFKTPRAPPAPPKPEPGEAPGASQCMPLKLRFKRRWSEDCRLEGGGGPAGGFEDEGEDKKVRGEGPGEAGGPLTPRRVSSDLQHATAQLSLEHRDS
As to conditions: protein: recombinant; tags: N-terminal GST; dsDNA, one strand shown. A digest of the protocol:
as §1

The target in another experiment is T7, ETV3L (Homo sapiens, UniProt Q6ZN32 1-361).
T7 sequence: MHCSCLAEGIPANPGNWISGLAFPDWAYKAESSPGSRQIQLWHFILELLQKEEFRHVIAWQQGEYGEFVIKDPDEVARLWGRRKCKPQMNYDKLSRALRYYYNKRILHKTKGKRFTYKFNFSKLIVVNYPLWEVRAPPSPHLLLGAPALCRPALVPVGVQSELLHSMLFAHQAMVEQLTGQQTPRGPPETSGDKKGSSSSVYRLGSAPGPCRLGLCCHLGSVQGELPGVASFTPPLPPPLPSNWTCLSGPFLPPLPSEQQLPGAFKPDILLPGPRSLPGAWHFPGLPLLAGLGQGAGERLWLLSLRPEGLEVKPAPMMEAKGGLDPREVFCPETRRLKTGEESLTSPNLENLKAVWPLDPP
Particulars: protein: recombinant; tags: N-terminal GST; dsDNA, one strand shown. A digest of the protocol:
as §1

A further experiment concerns the target T8, ETS2 (Homo sapiens, UniProt P15036 1-469).
T8 sequence: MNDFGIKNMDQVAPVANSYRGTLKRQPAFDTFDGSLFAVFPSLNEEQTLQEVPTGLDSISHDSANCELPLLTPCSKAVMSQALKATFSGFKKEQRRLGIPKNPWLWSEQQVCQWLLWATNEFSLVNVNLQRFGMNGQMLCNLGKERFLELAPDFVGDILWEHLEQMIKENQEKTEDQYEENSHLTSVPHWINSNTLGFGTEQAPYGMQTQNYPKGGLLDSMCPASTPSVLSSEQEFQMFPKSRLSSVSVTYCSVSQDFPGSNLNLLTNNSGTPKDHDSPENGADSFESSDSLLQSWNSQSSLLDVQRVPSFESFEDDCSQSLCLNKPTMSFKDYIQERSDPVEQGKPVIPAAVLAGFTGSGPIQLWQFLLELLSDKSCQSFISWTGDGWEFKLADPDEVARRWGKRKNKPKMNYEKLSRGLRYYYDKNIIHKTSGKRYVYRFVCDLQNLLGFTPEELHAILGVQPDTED
Particulars: protein: recombinant; tags: N-terminal GST; dsDNA, one strand shown. The method, boiled down: as §1

The target of a further experiment is T9, SPDEF (Homo sapiens, UniProt O95238 1-335).
T9 sequence: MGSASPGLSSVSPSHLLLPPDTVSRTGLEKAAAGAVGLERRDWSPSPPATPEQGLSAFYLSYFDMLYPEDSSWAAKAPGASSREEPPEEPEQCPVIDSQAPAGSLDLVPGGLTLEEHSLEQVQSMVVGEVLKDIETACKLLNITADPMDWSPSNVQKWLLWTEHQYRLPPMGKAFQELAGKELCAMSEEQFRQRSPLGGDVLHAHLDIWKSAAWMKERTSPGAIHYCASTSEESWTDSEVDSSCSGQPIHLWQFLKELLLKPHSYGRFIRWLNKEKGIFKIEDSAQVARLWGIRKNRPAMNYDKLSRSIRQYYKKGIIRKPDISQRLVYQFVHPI
Particulars: protein: recombinant; tags: N-terminal GST; dsDNA, one strand shown. A digest of the protocol:
as §1

The next experiment addresses T10, ETV7 (Homo sapiens, UniProt Q9Y603 1-341).
T10 sequence: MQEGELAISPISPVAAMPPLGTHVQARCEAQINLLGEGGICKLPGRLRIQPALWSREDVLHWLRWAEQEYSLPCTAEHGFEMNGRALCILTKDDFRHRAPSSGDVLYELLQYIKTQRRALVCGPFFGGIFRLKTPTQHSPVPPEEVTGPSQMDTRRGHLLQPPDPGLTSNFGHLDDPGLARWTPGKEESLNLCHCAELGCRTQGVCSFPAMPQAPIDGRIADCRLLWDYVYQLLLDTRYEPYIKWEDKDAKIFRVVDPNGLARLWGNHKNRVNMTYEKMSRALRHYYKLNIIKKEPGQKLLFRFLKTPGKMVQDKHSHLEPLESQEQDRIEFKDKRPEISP
Particulars: protein: recombinant; tags: N-terminal GST; dsDNA, one strand shown. The method, boiled down: as §1

Another experiment deals with T11, ELF5 (Homo sapiens, UniProt Q9UKW6-2 1-255).
T11 sequence: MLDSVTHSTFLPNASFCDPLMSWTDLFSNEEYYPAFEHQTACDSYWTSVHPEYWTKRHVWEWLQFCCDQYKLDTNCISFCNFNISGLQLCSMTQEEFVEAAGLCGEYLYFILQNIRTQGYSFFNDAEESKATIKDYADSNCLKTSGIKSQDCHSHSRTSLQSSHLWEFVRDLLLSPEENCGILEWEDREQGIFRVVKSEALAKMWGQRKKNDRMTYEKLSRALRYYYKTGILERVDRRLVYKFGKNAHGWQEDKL
Particulars: protein: recombinant; tags: N-terminal GST; dsDNA, one strand shown. A digest of the protocol:
as §1

A further experiment concerns the target T12, ETV3 (Homo sapiens, UniProt P41162-2 1-143).
T12 sequence: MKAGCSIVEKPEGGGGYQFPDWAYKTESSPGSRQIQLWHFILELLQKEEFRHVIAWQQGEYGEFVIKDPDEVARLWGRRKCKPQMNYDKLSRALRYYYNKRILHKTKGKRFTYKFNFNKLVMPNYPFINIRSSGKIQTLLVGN
As to conditions: protein: recombinant; tags: N-terminal GST; dsDNA, one strand shown. The method, boiled down:
as §1

In another experiment the target is ETV6 (Homo sapiens, UniProt P41212 1-452). As to conditions: protein: recombinant; tags: N-terminal GST; dsDNA, one strand shown. A digest of the protocol:
as §1

Chain of ELF4 (Q99607 whole entry): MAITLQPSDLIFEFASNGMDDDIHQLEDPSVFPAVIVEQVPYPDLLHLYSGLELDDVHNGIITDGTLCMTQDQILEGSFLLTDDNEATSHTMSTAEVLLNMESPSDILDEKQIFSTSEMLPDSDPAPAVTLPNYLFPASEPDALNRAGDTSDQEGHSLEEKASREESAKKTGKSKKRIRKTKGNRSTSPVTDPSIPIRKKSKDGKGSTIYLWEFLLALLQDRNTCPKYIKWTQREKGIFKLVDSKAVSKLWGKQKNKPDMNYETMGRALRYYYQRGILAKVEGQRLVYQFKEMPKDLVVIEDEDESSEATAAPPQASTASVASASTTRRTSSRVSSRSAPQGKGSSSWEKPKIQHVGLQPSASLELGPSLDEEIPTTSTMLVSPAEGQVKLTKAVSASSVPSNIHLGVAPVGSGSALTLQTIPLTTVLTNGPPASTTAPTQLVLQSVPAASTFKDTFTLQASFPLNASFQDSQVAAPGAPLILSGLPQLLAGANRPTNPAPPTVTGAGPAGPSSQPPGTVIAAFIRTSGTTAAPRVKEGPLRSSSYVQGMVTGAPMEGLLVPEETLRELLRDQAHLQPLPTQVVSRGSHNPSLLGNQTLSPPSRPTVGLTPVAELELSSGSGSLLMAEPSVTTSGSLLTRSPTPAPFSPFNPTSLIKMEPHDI
Chain of CRX (O43186 whole entry): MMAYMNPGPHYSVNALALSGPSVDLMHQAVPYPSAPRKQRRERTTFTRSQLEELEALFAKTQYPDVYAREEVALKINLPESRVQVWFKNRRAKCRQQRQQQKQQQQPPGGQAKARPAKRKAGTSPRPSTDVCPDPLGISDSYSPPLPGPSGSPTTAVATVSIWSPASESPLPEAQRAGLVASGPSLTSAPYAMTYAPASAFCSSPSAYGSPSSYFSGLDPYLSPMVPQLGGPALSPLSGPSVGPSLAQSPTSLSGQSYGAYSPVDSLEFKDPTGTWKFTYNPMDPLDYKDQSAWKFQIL
Chain of ETV6 (P41212 whole entry): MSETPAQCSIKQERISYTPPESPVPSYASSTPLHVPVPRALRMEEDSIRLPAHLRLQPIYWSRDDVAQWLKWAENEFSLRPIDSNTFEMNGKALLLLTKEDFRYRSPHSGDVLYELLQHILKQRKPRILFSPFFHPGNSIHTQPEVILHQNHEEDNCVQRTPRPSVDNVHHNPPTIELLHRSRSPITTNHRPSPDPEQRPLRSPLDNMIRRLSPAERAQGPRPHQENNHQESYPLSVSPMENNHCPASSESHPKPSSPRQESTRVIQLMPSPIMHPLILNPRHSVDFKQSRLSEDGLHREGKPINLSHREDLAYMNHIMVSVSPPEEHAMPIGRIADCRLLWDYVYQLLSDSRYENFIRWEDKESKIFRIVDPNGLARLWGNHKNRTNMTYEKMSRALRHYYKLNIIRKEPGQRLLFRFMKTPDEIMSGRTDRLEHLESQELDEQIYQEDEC

With TATACG, the binding signal is 1.18 fold enrichment (6-mer frequency, TF over GST control) with FEV; 1.25 fold enrichment (6-mer frequency, TF over GST control) with ETV5; 1.27 fold enrichment (6-mer frequency, TF over GST control) with HSF1; 1.1 fold enrichment (6-mer frequency, TF over GST control) in the experiment with SPIC; 1.31 fold enrichment (6-mer frequency, TF over GST control) in the experiment with ELF4; 1.14 fold enrichment (6-mer frequency, TF over GST control) in the experiment with ELK4. In addition, the binding signal was 1.15 fold enrichment (6-mer frequency, TF over GST control) with ETV2; 1.26 fold enrichment (6-mer frequency, TF over GST control) with ELF3; 1.39 fold enrichment (6-mer frequency, TF over GST control) with CRX; 1.32 fold enrichment (6-mer frequency, TF over GST control) in the experiment with ETV1; 1.39 fold enrichment (6-mer frequency, TF over GST control) with ERF; 1.15 fold enrichment (6-mer frequency, TF over GST control) in the experiment with ETV3L. The binding signal is 1.37 fold enrichment (6-mer frequency, TF over GST control) with ETS2; 1.39 fold enrichment (6-mer frequency, TF over GST control) in the experiment with SPDEF; 1.39 fold enrichment (6-mer frequency, TF over GST control) with ETV7; 1.35 fold enrichment (6-mer frequency, TF over GST control) with ELF5; 1.3 fold enrichment (6-mer frequency, TF over GST control) with ETV3; 1.23 fold enrichment (6-mer frequency, TF over GST control) with ETV6.
